# D1 mod: D1 CRE-luciferase signal change, two-sided – cell-based, HEK293 D1, dopamine EC30, D1 allosteric modulator project, primary screen | hit rate 5.9% among 58,000 | B-score at 10 µM | dopamine EC30 potentiation; actives deviate in either direction;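 active = luminescence count or its row- and column-corrected plate score outside the 99.7% band of the plate's sample wells, on either side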
# PostGolgi yeast: phenotypic screen on post-Golgi transport, primary screen; post-Golgi transport phenotypic cell assay; inhibition, % at 10 µM; hit rate 0.9% among 98,000; AID 739, 2007;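 also: yeast cells grown in 1536-well plates; yeast grown about 18 h at 30C before absorbance read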
# hDAT+cocaine: changed hDAT dopamine uptake under cocaine IC80, either direction, primary screen, cocaine antagonist project, cell-based, LLC-PK1 hDAT, [14C]-dopamine uptake, MLSMR. LLC-PK1 hDAT cells, [14C]-dopamine uptake with cocaine IC80; actives deviate in either direction. B-score at 10 µM. Sodium-dependent dopamine transporter (Homo sapiens), Q01959. hit rate 1.3% among 110,000;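 active = Z score or B-score, a plate-position-corrected score, falls beyond the plate's 99.7% confidence bounds, in either direction; inactive = both scores lie inside the 99.7% bounds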;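 also: scored against the spread of the other compound wells on the same plate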
# PLAP activator: PLAP enzyme activators, biochemical, luminescence, HTS; purified PLAP enzyme, luminescent substrate read-out; stronger effect = higher value; hit rate 1.2% among 96,000; AID 696, 2007; activation fold at 20 µM; in the data active = activation fold above about 2
# Target sequence (P05187 whole entry, looked up): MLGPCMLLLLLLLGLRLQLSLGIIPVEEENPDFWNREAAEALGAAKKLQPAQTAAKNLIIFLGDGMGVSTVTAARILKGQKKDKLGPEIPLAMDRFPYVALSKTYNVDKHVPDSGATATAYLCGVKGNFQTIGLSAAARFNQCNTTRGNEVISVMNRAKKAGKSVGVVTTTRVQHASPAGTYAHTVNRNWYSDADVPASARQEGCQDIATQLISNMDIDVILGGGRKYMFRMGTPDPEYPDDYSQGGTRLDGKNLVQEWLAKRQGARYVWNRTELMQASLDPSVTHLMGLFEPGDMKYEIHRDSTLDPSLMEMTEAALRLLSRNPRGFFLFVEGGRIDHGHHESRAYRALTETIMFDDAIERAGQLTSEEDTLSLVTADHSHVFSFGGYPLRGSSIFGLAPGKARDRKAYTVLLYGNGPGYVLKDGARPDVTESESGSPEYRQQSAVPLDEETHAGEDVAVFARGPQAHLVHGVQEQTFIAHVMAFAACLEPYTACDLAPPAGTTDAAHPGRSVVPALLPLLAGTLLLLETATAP
# PostGolgi ctrl: growth inhibition of yeast control strain, primary screen, counter-screen for post-Golgi transport modulator project; efflux-deficient yeast background strain, growth absorbance A615, 16 h; inhibition, % at 10 µM; hit rate 5% among 98,000; AID 738, 2007
# Cav3 T inh: Cav3.2 calcium influx blockers – cell-based, Fluo-4 calcium fluorescence, FDSS, MLSMR library, primary screen. Voltage-dependent T-type calcium channel subunit alpha-1H (Homo sapiens), O95180. Cav3.2-expressing cells; stronger effect = lower value. B-score at 10 µM. hit rate 4% among 100,000. AID 449739, 2010;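 active = single-dose well whose peak fluorescence ratio is a statistical outlier from its plate by either plate-standardised score or position-corrected B-score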
# Numbers without * were called inactive; . = not tested or not shown. Compounds with a hit are over-represented: about 12% of the library has one in this group of screens. Rule as the data show it, unless noted: active = inhibition above about 30%; inactive = the rest.
SMILES,D1 mod,PostGolgi yeast,hDAT+cocaine,PLAP activator,PostGolgi ctrl,Cav3 T inh
COc1cccc(Oc2cn[nH]c2-c2ccc(O)cc2O)c1,0.43,-1,0.16,2*,16,-2.7
O=C(Nc1ccccc1)c1sc2cc(C(F)(F)F)cnc2c1-c1cccs1,.,18,0.048,0.8,3,-0.63
Cc1cccc(C)c1OCC(O)CNS(=O)(=O)c1ccccc1C(=O)N1CCCCC1 (stereo not drawn),.,.,0.62,.,.,-1.9
CCOc1ccc(-c2noc(CCCC(N)=O)n2)cc1OC,.,-6,-0.73,0.8,4,0.93
Cc1nc(SCc2cccc(Oc3ccccc3)c2)n[nH]1,.,0,-0.22,1.5,36*,-2
COc1ccc(OC)c(C(=O)COC(=O)c2ccccc2O)c1,0.85,-1,-0.42,1.1,10,-1.3
CCCOC(=O)Cc1n[nH]c(=O)[nH]c1=O,.,0,-2.2*,1.1,-1,0.12
CC1CC(C)CN(CC(C)(C)NS(=O)(=O)c2ccc(Cl)cc2)C1 (stereo not drawn),.,60*,-0.16,.,23,-0.017
CCc1ccc(CNC(=O)CN2C(=O)COc3ccccc32)cc1,0.21,3,0.15,1,10,-0.62
O=c1cc(CSc2nnc(COc3ccccc3Cl)o2)nc2sccn12,2.4,4,0.74,1.5,7,-0.69
CC(CCCCC(=O)Nc1ccc(C(F)(F)F)cc1)NCCc1cnc[nH]1 (stereo not drawn),.,.,-0.63,.,.,1.1
CCOC(=O)c1ccc(NC(=O)c2ccc(C)c(S(=O)(=O)N3CCOCC3)c2)cc1,-6.6*,0,0.28,1.6,4,-1.5
Cc1ccc(N2CCCCn3c2nc2c3c(=O)n(CC(=O)O)c(=O)n2C)cc1,0.47,3,-1.7,1.1,9,0.47
c1coc(-c2nnc(SCc3nc4ccccc4[nH]3)o2)c1,0.14,0,0.3,1,8,0.15
CCOc1cc(C2NC(=O)NC(C)=C2C(C)=O)cc(Cl)c1OCC(=O)O (stereo not drawn),.,-6,0.033,1.2,0,.
Cc1ccc(CN(c2ccc(C(=O)N3CCCC3)cc2)S(C)(=O)=O)cc1,0.39,7,1.3,1.4,10,0.61
CCN(Cc1ccccc1)C(=O)c1cc2c(=O)oc3ccc(C)cc3c2s1,.,5,-0.54,1.6,47*,-0.54
c1ccc(Nc2nc(N3CCCC3)nc(N3CCCC3)n2)cc1,.,8,0.04,0.7,70*,-0.89
O=C1CCCc2ccccc2N1Cc1c(Cl)cccc1Cl,.,8,-0.074,1.3,41*,.
CCc1cccc(NC(=O)CCc2nc(-c3cccs3)no2)c1,0.3,5,0.71,1,22,-7.1*
O=S(=O)(c1ccc2nc(COc3ccccc3)[nH]c2c1)N1CCOCC1,.,1,0.73,2*,10,0.39
COc1ccc(C2CC(O)(c3ccccc3)Oc3c(C)ccc(C)c32)cc1 (stereo not drawn),.,.,0.32,.,.,-0.55
CC1CCN(Cc2csc(N)n2)CC1,.,3,-0.55,1.1,4,1.3
CCOC(=O)NC(Nc1ccc(S(N)(=O)=O)cc1)(C(=O)OCC)C(F)(F)F (stereo not drawn),-0.25,32*,-0.03,1,0,-0.48
CCN(CC)c1ccc(NC(=O)C2CCCN(S(=O)(=O)c3cccnc3)C2)c(C)c1 (stereo not drawn),-0.4,1,-0.2,1.5,15,-0.82
CC1CC(C)CN(C(=O)c2cc3c(s2)CCC3)C1 (stereo not drawn),.,-6,-0.28,0.8,3,-0.92
COc1ccc(NC(=O)C(c2ccccc2)N(C)C(=O)c2cnccn2)cc1 (stereo not drawn),0.16,27,0.78,1.3,-1,-4.2*
CCCn1c(SCc2ccon2)nc2ccccc2c1=O,.,3,-2.3,0.7,10,-2.4
COC(=O)c1cccc(NC(=S)NCc2ccc(Cl)cc2)c1,.,11,-0.0049,0.8,45*,-2.2
